This note sets out measurements from PubChem BioAssay AID463173 (ICCB-Longwood Screening Facility, Harvard Medical School, 2010).

SMILES strings stand for the structures. The whole screen tested about 52,000 compounds, of which about 4,300 (8.3%) were called active. This is one part of a sample in which actives are shown more often than they occur. Values without a mark were called inactive. Rule as the data show it: active = survival mostly below about 52% (no sharp cut-off); inactive = mostly above about 56%.

This experiment deals with DeltatarO mutant. Briefly: S. aureus survival, RN4220 and DeltatarO strains – OD600, teichoic acid synthesis inhibitors, primary screen (AID 463173). The settings on record: S. aureus RN4220 wild type/DeltatarO growth, OD600, 18 h, hits give low values, screened at 18.75 µg/mL (by protocol).
On to `Cc1ccc(C)c(NC(=O)C(CC(C)C)N2Cc3ccccc3C2=O)c1` (configuration not stated), for which the survival was 134%.

As for `COc1cccc(CNC(=O)c2ccc3c(=O)n4nc(Nc5ccccc5)sc4nc3c2)c1`, the survival is 88%.

For the compound `COc1ccc(-c2cn3nc(N4CCCC(C(=O)Nc5cccc(Cl)c5C)C4)sc3n2)cc1` (configuration not stated), the survival is 82%.

As for `CS(=O)(=O)c1ccc(-c2nnc(NC(=O)c3ccc4c(c3)OCCO4)o2)cc1`, the survival is 60%.

For `NC(=O)CC(c1ccccc1)c1ccc2c(c1)OCO2` (configuration not stated), the survival was 97%.

`CCOC(=O)c1ccc(CN(Cc2ccc(Br)cc2)S(=O)(=O)c2cccc(Cl)c2C)cc1`: the survival is 84%.

Consider `COc1ccc(CCNC(=O)Cn2cc(C(=O)c3ccccc3)c(=O)c3ccc(C)nc32)cc1OC`, for which the survival is 124%.

Take `COc1ccc2c(c1)-c1nc(NC(=O)c3ccc(C)cc3)sc1CC2`: the survival is 5% (active).

Take `CCOC(=O)c1c(NC(=O)c2cc(-c3cccc(OC)c3)on2)sc2c1CCCC2`: the survival was 46% (active).

Take `CCOC(=O)c1cc2c(=O)n3ccccc3nc2n(CC(C)C)c1=NC(=O)c1cc2ccccc2o1`: the survival was 59%.

Consider `Cc1ccc(-c2n[nH]c3c2C(c2ccc(C(C)(C)C)cc2)NC3=O)cc1` (configuration not stated), for which the survival was 109%.

As for `CC(C)(C)C(=O)CNS(=O)(=O)c1ccc(S(=O)(=O)NC2CCCCC2)cc1`, the survival is 79%.

`Cc1ccc(C)c(NC(=O)CSc2nc3c([nH]c4ccccc43)c(=O)n2-c2ccc(F)cc2)c1`: the survival was 32% (active).

For the compound `Cn1c(C(=O)NCc2cccc(F)c2)cc2cc(S(=O)(=O)N3CCCCC3)ccc21`, the survival was 81%.

As for `CC1Cc2ccccc2N1S(=O)(=O)c1nnc(NC(=O)c2cccc(F)c2)s1` (configuration not stated), the survival was 6% (active).

Regarding `Cc1nn(CCC(=O)NCc2cccc(Br)c2)c(=O)c2nn(-c3ccccc3)c(C)c12`, the survival is 92%.

For `CCN1CCN(c2c(S(=O)(=O)c3ccc(Cl)cc3)cnc3ccccc23)CC1`, the survival was 77%.

On to `COc1ccc(/C=C/c2nc3ccccc3c(=O)n2-c2cccc(C(F)(F)F)c2)cc1`, for which the survival was 91%.

For `O=C(c1ccc(F)cc1)N1CCN(CCc2ccncc2)CC1`, the survival was 84%.

Take `Cc1ccc(S(=O)(=O)N(CC(O)Cn2c3ccccc3c3ccccc32)c2cccc(C(=O)NCCO)c2)cc1` (configuration not stated): the survival is 56%.

Take `O=C(O)c1cccc2cc[nH]c12`: the survival is 101%.

`CCCCN(CCCC)CCCNC(=O)c1ccc2nc(N3CCCCC3)sc2c1`: the survival was 102%.

`CCN1CCN(c2cc(C)c3cc(NC(=O)c4ccccc4F)ccc3n2)CC1`: the survival was 43% (active).

Turning to `Cn1c(=O)c2c(-c3ccccc3)n3c(c2n(C)c1=O)C(c1cc(Cl)ccc1O)Nc1ccccc1-3` (configuration not stated), the survival was 1% (active).

With `Cc1ccc(-n2c3nc(=O)[nH]c(=O)c-3cc3c(C)nn(-c4ccccc4)c32)cc1Cl`, the survival is 85%.

As for `CC(=O)Nc1n[nH]c(-c2ccc(C)cc2)c1C`, the survival was 94%.

With `CC(=O)c1ccc(NC(=O)CSc2nc(=O)n(Cc3ccccn3)c3c2CCC3)cc1`, the survival is 67%.
